The subject of experiment [1] is Plasmodium falciparum Sir2 (PF13_0152, Sir2A). The experiment in a line: Plasmodium falciparum Sir2A binding compounds – biochemical, small-molecule microarray, 635 nm fluorescence, primary screen (AID 1098).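 Also: score merges spot fluorescence intensity with its signal-to-noise ratio.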 The following applies: fluorescence 635 nm, higher = more signal.
Experiment [2] is described as follows: probe aDKK1 binding to arrayed compounds – biochemical, biotinylated probe, 635/667 nm fluorescence, primary screen (AID 1099).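 Also: score merges 667nm spot fluorescence with signal to noise across triplicate slides.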 The following applies: small-molecule microarray, higher = more signal.
Experiment [3] can be described thus: probe aCHRDL2 binding to arrayed compounds – biochemical, biotinylated probe, 635/667 nm fluorescence, primary screen (AID 1100). The following applies: small-molecule microarray, higher = more signal.
A short description of experiment [4]: change in splice reporter luminescence, either direction, cell-based, HEK293, spliceosome inhibition project, primary screen (AID 1101).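 Also: HEK293 cells carrying a splicing-competent luciferase reporter gene; test concentration not given here.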 The following applies: HEK293 splicing luciferase reporter, 24 h, higher = more signal, called active from +8 up or from −8 down. (In general: A reporter such as luciferase makes a cellular process visible.)
In experiment [5] the target is Fibroblast growth factor 10 (Homo sapiens) (UniProt O15520). The experiment is described as follows: compounds binding fibroblast growth factor 10 – biochemical, small-molecule microarray, 635 nm fluorescence, primary screen (AID 1102). The following applies: FGF10 binding, fluorescence 635 nm, higher = more signal.
Sequence of Fibroblast growth factor 10 (Homo sapiens) (O15520 whole entry, looked up): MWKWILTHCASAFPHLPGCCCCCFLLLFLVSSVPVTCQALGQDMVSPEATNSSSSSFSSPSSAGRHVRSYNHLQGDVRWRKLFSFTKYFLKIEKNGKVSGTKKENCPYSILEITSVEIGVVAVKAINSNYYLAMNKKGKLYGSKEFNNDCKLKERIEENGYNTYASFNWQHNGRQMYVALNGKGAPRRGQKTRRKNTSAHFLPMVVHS
Experiment [6] deals with glycogen synthase kinase-3 (GSK3A per assay name; protocol says GSK3B). The experiment is described as follows: compounds binding glycogen synthase kinase-3 – biochemical, small-molecule microarray, 635 nm fluorescence, GSK3A, primary screen (AID 1103). Also: the record names both GSK3A and GSK3B. Particulars: fluorescence 635 nm, higher = more signal.
For experiment [7], the target named is Epidermal growth factor receptor (Homo sapiens) (UniProt P00533). The experiment is described as follows: compounds binding epidermal growth factor receptor – biochemical, small-molecule microarray, 635 nm fluorescence, primary screen (AID 1104).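 Also: score merges 667 nm emission intensity with spot signal to noise over triplicate slides.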 Particulars: EGFR binding, higher = more signal.
Sequence of Epidermal growth factor receptor (Homo sapiens) (P00533 whole entry, looked up): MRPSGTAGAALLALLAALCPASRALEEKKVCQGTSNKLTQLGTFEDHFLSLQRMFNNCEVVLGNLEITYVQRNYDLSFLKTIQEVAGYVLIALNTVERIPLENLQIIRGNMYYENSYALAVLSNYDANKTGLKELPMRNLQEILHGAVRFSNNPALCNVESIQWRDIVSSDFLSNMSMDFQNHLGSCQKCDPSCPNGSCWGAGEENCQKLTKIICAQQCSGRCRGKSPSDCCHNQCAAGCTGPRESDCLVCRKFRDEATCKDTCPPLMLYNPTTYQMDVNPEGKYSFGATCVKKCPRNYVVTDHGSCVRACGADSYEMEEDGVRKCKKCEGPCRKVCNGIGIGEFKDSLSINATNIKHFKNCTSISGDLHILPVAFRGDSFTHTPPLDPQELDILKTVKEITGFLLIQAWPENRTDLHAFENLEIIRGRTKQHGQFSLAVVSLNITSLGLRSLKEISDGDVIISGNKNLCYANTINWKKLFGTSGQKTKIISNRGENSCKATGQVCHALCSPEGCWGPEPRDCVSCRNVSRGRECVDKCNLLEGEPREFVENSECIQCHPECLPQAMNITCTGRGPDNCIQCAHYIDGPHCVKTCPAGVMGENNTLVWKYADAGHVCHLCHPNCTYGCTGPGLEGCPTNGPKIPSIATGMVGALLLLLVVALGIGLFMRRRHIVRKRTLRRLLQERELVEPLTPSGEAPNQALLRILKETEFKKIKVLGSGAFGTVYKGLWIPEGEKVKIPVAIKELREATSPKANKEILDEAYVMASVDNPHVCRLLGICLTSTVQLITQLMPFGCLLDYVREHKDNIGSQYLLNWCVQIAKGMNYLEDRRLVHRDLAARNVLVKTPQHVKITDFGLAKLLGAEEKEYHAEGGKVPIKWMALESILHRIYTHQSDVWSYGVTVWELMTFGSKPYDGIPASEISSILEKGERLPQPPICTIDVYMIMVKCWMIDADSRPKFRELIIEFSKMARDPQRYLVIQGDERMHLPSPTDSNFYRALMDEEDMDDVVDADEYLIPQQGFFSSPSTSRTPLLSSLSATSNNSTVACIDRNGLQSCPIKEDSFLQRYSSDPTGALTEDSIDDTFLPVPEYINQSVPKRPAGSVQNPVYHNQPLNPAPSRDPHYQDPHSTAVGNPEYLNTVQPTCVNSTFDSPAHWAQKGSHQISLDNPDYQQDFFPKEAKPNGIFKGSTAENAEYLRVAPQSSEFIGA
For experiment [8], the target named is Follistatin-related protein 3 (Homo sapiens) (UniProt O95633). The experiment in a line: compounds binding follistatin-related protein 3 – biochemical, small-molecule microarray, 635 nm fluorescence, primary screen (AID 1105).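 Also: score merges emission near 667 nm and signal to noise per printed spot across three slides.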 The following applies: FSTL3 binding, higher = more signal.
Sequence of Follistatin-related protein 3 (Homo sapiens) (O95633 whole entry, looked up): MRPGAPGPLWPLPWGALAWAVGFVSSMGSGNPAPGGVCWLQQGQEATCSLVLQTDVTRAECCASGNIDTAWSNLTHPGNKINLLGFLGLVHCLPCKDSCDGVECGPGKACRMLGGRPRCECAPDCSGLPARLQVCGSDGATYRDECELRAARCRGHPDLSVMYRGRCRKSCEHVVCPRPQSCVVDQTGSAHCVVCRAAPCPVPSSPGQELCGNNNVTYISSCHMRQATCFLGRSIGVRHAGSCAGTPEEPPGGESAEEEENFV
The target of experiment [9] is Dickkopf-related protein 1 (Homo sapiens) (UniProt O94907). The experiment is described as follows: small molecules binding DKK1 protein – biochemical, small-molecule microarray, 635 nm fluorescence scan, primary screen (AID 1106).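 Also: score merges emission near 667 nm with signal to noise over three replicate slides.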 Particulars: higher = more signal.
Sequence of Dickkopf-related protein 1 (Homo sapiens) (O94907 whole entry, looked up): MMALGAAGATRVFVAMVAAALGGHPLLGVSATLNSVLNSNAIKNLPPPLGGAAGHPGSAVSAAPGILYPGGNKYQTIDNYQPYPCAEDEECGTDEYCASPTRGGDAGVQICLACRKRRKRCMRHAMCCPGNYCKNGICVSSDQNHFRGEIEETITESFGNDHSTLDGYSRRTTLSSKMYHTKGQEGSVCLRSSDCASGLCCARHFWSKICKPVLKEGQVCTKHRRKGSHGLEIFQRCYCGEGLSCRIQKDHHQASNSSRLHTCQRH
The test system of experiment [10] is Inhibin beta A chain (activin A). The experiment is described as follows: small molecules binding activin A – biochemical, small-molecule microarray, 635 nm fluorescence scan, primary screen (AID 1107).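 Also: mouse activin A protein probed at 4.33 µg/mL on printed slides; score merges bound-protein fluorescence near 667 nm with spot signal-to-noise.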 The following applies: INHBA, higher = more signal.
Experiment [11] has as its system Human papillomavirus type 1a protein E7 (residues 44-93). The experiment in a line: small molecules binding HPV E7 44-93 – biochemical, small-molecule microarray, residues 44-93, 635 nm fluorescence, primary screen (AID 1108).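 Also: E7 fragment applied at 1 µg/mL in TBST for 1 h at 4 C; score combines spot fluorescence with its signal to noise ratio.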 The following applies: fluorescence 635 nm, higher = more signal.
Experiment [12] can be described thus: hepatitis C replication reporter changes, two-sided – Huh7 cells, luciferase reporter, HCV replication inhibitor project, primary screen (AID 1109).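 Also: huh7 hepatoma cells harbouring a luciferase neomycin HCV replicon reporter; luciferase luminescence as measure of HCV replicon replication; test concentration not given here.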 The following applies: Huh7 HCV replicon luciferase reporter, 48 h; higher = more signal.
Experiment [13] concerns the target Left-right determination factor 2 (Homo sapiens) (UniProt O00292). The experiment in a line: small molecules binding LEFTY2 protein – biochemical, small-molecule microarray, 635 nm fluorescence scan, primary screen (AID 1110). Particulars: higher = more signal.
In experiment [14] the target is Calmodulin-1 (Homo sapiens) (UniProt P0DP23). The experiment is described as follows: small molecules binding calmodulin-1 with EGTA – biochemical, small-molecule microarray, Cy5-labelled CALM1, profiling panel (AID 1111).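 Also: labelled calmodulin applied in Tris saline Tween buffer holding calcium plus EGTA and DTT.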 Particulars: Cy5-CALM1 binding fluorescence, higher = more signal.
The target is the same in experiment [15]. The experiment is described as follows: small molecules binding Ca-loaded calmodulin-1 – biochemical, small-molecule microarray, Cy5-labelled CALM1, plus calcium, artefact control for SMM control-protein annotation, profiling panel (AID 1112).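 Also: score merges spot fluorescence with signal to noise from triplicate slides.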 Particulars: Cy5-CALM1 binding fluorescence, higher = more signal.
Experiment [16] is described as follows: probe aWnt5a binding to arrayed compounds – biochemical, biotinylated probe, 635/667 nm fluorescence, primary screen (AID 1113).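 Also: score merges 667 nm fluorescence intensity with signal-to-noise per printed feature.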 The following applies: small-molecule microarray, higher = more signal.
Experiment [17] is described as follows: probe aShh binding to arrayed compounds – biochemical, biotinylated probe, 635/667 nm fluorescence, primary screen (AID 1114).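 Also: probe is biotin-labelled aShh protein from a stem cell growth factor screen; measures binding of labelled protein to compounds printed on the slide; score merges feature fluorescence at 667 nm with signal-to-noise.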 Particulars: small-molecule microarray, higher = more signal.
The nature of experiment [18]: probe aNog binding to arrayed compounds – biochemical, biotinylated probe, 635/667 nm fluorescence, primary screen (AID 1115).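 Also: probe is biotinylated aNog protein used at 0.15 µg/mL for 1 h at 4 C; z-score combines 667 nm fluorescence of each spot with its signal to noise.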 Particulars: small-molecule microarray, higher = more signal.
Experiment [19] addresses Torsin-1A-interacting protein 1 (Homo sapiens) (UniProt Q5JTV8). The experiment in a line: compound microarray binding of lysate hLAP1 – cell lysate, small-molecule microarray, COS7 lysate, 635/667 nm fluorescence, primary screen (AID 1116). The following applies: 635 nm fluorescence, higher = more signal.
The target in experiment [20] is Alpha-bungarotoxin (Bungarus multicinctus) (UniProt P60615). The experiment in a line: compounds binding labelled alpha-BTX control protein – biochemical, small-molecule microarray, Alexa647 label, 635/667 nm fluorescence, artefact control for SMM control protein annotation, profiling panel (AID 1117). Particulars: alpha-BTX-A647 binding fluorescence, higher = more signal.
Sequence of Alpha-bungarotoxin (Bungarus multicinctus) (P60615 whole entry, looked up): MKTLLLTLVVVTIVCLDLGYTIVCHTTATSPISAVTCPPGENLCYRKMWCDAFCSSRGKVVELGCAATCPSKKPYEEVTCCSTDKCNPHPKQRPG

Active and inactive are the calls of the source.

Sequence of Torsin-1A-interacting protein 1 (Homo sapiens) (Q5JTV8 whole entry, looked up): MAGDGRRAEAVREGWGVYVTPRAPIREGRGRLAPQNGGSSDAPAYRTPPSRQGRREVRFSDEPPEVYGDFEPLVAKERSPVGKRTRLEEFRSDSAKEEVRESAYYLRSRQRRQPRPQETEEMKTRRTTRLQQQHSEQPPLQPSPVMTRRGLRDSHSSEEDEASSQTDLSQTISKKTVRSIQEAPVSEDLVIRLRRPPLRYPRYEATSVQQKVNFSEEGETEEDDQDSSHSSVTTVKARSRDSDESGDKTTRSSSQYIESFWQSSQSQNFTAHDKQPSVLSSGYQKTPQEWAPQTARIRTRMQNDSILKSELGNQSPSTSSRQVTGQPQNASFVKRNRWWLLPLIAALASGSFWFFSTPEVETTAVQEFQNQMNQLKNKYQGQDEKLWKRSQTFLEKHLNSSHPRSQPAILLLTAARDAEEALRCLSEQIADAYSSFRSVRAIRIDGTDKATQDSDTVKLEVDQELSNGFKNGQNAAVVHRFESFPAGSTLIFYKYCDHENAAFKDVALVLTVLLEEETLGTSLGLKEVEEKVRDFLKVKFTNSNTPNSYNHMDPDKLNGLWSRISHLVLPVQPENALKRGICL
Sequence of Left-right determination factor 2 (Homo sapiens) (O00292 whole entry, looked up): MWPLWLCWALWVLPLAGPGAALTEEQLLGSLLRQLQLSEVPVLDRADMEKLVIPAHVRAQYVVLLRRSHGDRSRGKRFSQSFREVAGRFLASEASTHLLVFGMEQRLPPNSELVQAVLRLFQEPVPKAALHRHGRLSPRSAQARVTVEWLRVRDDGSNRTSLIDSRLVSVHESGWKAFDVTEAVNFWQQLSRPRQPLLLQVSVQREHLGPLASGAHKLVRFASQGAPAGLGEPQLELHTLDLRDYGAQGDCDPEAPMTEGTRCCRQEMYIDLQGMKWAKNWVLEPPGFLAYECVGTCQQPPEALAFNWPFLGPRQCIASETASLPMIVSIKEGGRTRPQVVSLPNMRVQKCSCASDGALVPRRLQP

In the case of `C[C@]1(C(=O)NCC(F)(F)F)c2ccccc2C(=O)N(Cc2ccccc2)[C@H]1c1ccc(CO)cc1`, the composite z-score is 0.905 in [1]; -0.0306 in [2]; 0.543 in [3]; -1.63 in experiment [5]; -1.8 in experiment [6]; -1.3 in experiment [7]. For the same molecule, the composite z-score was -1.47 in experiment [8]; -1.71 in experiment [9]; -0.264 in experiment [10]; -0.0857 in experiment [11]; -0.722 in [13]; -0.21 in [14]. In addition, the composite z-score is 0.799 in [15]; -0.287 in experiment [16]; -0.147 in experiment [17]; -0.0799 in [18]; 0.015 in experiment [19]; -0.553 in [20]. The z-score was 0.0226 (inactive) in [4] and -0.501 in [12].

With `COc1cc(CO)cc(I)c1O[C@H]1C=C(C(=O)NCCO)C[C@@H](NCC2CCCCC2)[C@@H]1O`, the composite z-score in experiment [1] was 0.587; in experiment [2], -0.155; in [3], -0.103; in experiment [5], 0.536; in experiment [6], 0.0102; in experiment [7], 0.151. In addition, the composite z-score was 0.607 in [8]; 0.502 in experiment [9]; 0.328 in experiment [10]; 0.552 in experiment [11]; 0.392 in [13]; -0.11 in [14]. Further, the composite z-score is -0.197 in [15]; -0.0512 in [16]; 0.0639 in experiment [17]; -0.319 in experiment [18]; 0.164 in [19]; 0.394 in experiment [20]. For the same molecule, the z-score was -0.47 (inactive) in experiment [4] and -1.58 in experiment [12].

On to `CN(C)CCCCNC(=O)[C@H]1C[C@H]2C(=O)N[C@@H](CCCC[N+](C)(C)C)C(=O)N2[C@H]1c1ccc(O)cc1`, for which the composite z-score in experiment [1] is 1.26; in experiment [2], -0.209; in experiment [3] it was -0.328; in experiment [5] it was -0.937; in experiment [6] it was -0.55; in experiment [7], -0.327. Besides, the composite z-score in [8] was -0.205; in [9] it was 0.357; in [10], 0.0643; in [11], -1.55; in [13] it was -0.0658; in experiment [14] it was -0.0691. In addition, the composite z-score in [15] was -0.441; in experiment [16], -0.208; in [17] it was -0.2; in [18], -0.253; in experiment [19], -0.511; in experiment [20] it was 0.15. Moreover, the z-score in [4] is -1.48 (inactive); in [12], -0.027.

With `CCCCCN1CC=CC23O[C@@H]4/C=C\CCC(C)OC(=O)C4[C@H]2C(=O)N(CCCCCCO)[C@@H]3C1=O` (stereo not given in full), the composite z-score in experiment [1] is 1.44; in experiment [2], -0.219; in [3], 0.248; in [5] it was -0.381; in experiment [6], -0.459; in experiment [7], -0.434. Further, the composite z-score in experiment [8] was -0.303; in [9], -0.397; in [10], 1.13; in experiment [11], 0.342; in experiment [13] it was -0.78; in experiment [14] it was -0.384. The composite z-score in [15] was 0.369; in experiment [16], -0.202; in [17], -0.0146; in [18] it was -0.12; in [19], 0.171; in [20] it was -0.267. The z-score in experiment [4] was -0.833 (inactive); in experiment [12], 0.499.

For the molecule `Cc1nc2cc(Br)ccc2c(=O)n1Cc1cccc(O)c1`, the composite z-score in experiment [1] was 0.547; in [2], -0.136; in experiment [3] it was -0.282; in [5], 0.89; in [6], 0.768; in [7] it was 0.416. Further, the composite z-score in experiment [8] was 0.782; in experiment [9], 1.16; in experiment [10], -0.022; in experiment [11], 0.804; in experiment [13], 0.874; in experiment [14], 0.523. The composite z-score is 0.302 in experiment [15]; -0.0263 in experiment [16]; -0.0946 in experiment [17]; 0.761 in [18]; 1.21 in experiment [19]; -0.0871 in experiment [20]. Also, the z-score in experiment [4] was -0.0746 (inactive); in [12], 0.201.

Turning to `COc1ccc([Si](C)(C)[C@H]2[C@H](CCO)O[C@@]3(C(=O)N(Cc4ccc(N5C(=O)c6ccccc6Oc6ccccc65)cc4)c4ccccc43)[C@@H]2C)cc1`, the composite z-score is 0.094 in [1]; -0.0509 in experiment [2]; 0.477 in experiment [3]; -0.94 in [5]; -1.96 in experiment [6]; -0.732 in experiment [7]. For the same molecule, the composite z-score was -1.25 in experiment [8]; -1.02 in [9]; -0.917 in experiment [10]; -0.451 in [11]; -0.804 in experiment [13]; 0.12 in experiment [14]. The composite z-score in [15] was 0.908; in experiment [16], -0.124; in [17], 0.0121; in [18], 0.0078; in [19], -0.438; in experiment [20], -0.516. Besides, the values for the z-score in experiment [4] and in experiment [12] were -0.964 (inactive) and -4.8, respectively.
